Reference: article PMC5540273 (PLoS ONE, 2017)

Tests used:
Settings in all cases: concentration: 1 μM,replicates: in singlicate; n = 1
PLK2 = tested on: PLK2
PLK3 = tested on: PLK3
PLK4 = tested on: PLK4
PRKCD = tested on: PRKCD
PRKCE = tested on: PRKCE
PRKCH = tested on: PRKCH
PRKCI = tested on: PRKCI
PRKCQ = tested on: PRKCQ
PRKD1 = tested on: PRKD1
PRKD2 = tested on: PRKD2
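Further: KINOMEscan kinase panel screen.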

SMILES	%Inh (PLK2)	%Inh (PLK3)	%Inh (PLK4)	%Inh (PRKCD)	%Inh (PRKCE)	%Inh (PRKCH)	%Inh (PRKCI)	%Inh (PRKCQ)	%Inh (PRKD1)	%Inh (PRKD2)
COc1cccc(OC)c1C(=O)Nc1cccc(-c2nn3ccccc3c2-c2ccnc(Nc3cccc(F)c3)n2)c1 [GSK361065]	10%	0%	16%	26%	14%	11%	21%	17%	17%	1%
C[C@@H]1CNc2c(sc3ccc4nc(-c5ccncc5)ccc4c23)C(=O)N1	1%	8%	92.7%	22%	65%	0%	0%	8%	49%	12%
CC(C)S(=O)(=O)N1CCN(Cc2ccc3c(c2)nc(NC(=O)c2ccsc2)n3C[C@H](O)c2ccccc2)CC1 [GW635815]	0%	0%	5%	11%	15%	13%	18%	12%	0%	0%
COc1cc2ncn(-c3cc(OCC4CCCCC4)c(C(N)=O)s3)c2cc1OC [GSK204559]	99.3%	99.3%	4%	24%	0%	30%	0%	32%	0%	0%
CCn1c(-c2nonc2N)nc2cncc(CNC3CCNCC3)c21.Cl [SB-747651]	0%	0%	0%	77%	66%	89%	10%	43%	0%	0%
O=C(NCC1CC1)c1ccc(-c2cc(C(=O)NC3CC3)ccc2F)cc1 [GW810445]	0%	0%	0%	0%	27%	0%	0%	0%	0%	0%
Cl.c1ccc(Oc2ccc(Nc3ccnc4cc(-c5ccc(CN6CCNCC6)o5)ccc34)cc2)nc1 [GW567142]	0%	0%	16%	0%	0%	0%	20%	0%	24%	3%
CCCC(=O)Nc1n[nH]c2ncccc12 [SB-601436]	7%	7%	0%	0%	19%	0%	0%	0%	0%	0%
COc1cccc(CNC(=O)NC2CCN(c3ccnc(Nc4cc(OC)c(OC)c(OC)c4)n3)C2)c1 (centres unmarked) [GSK1379765]	0%	0%	43%	0%	17%	12%	31%	37%	0%	3%
CS(=O)c1ccc(-c2coc3ccc(-c4n[nH]c(=O)o4)cc23)cc1 (centres unmarked)	4%	6%	34%	24%	7%	0%	8%	2%	0%	4%
CN(c1cccc(CNc2nc(Nc3ccc4c(c3)CC(=O)N4)ncc2C(F)(F)F)c1)S(C)(=O)=O	70%	69%	89%	27%	16%	0%	22%	38%	27%	39%
COc1cc2c(Nc3ccc(NC(=O)c4ccccc4)cc3)ncnc2cc1OCCCN1CCOCC1 [GSK301329]	0%	0%	36%	6%	0%	0%	0%	9%	0%	4%
Cn1cc(-c2cccc3c(N)c(C(N)=O)nnc23)cn1	13%	17%	26%	24%	10%	36%	24%	53%	0%	15%
COc1cc(Nc2nccc(N3CCC(NC(=O)c4cccc(C#N)c4)C3)n2)cc(OC)c1OC (centres unmarked) [GSK1379751]	0%	0%	36%	0%	7%	0%	0%	0%	0%	0%
C[C@@H]1CCN(C(=O)N2CCCC2)C[C@@H]1N(C)c1ncnc2[nH]ccc12	20%	21%	44%	17%	17%	13%	30%	0%	0%	54%
C[C@@H]1CNc2c(sc3ccc4nc(-c5ccc(O)cc5)ccc4c23)C(=O)N1	6%	15%	90.1%	43%	46%	35%	5%	59%	70%	34%
CC(=O)c1c(-c2ccncc2)[nH]c(-c2ccncc2)c1C [GW493036]	0%	0%	0%	0%	25%	13%	0%	0%	2%	15%

SMILES	%Inh (PLK2)	%Inh (PLK3)	%Inh (PLK4)	%Inh (PRKCD)	%Inh (PRKCE)	%Inh (PRKCH)	%Inh (PRKCI)	%Inh (PRKCQ)	%Inh (PRKD1)	%Inh (PRKD2)
CCOC(=O)N1CCC(n2cnc(-c3ccc(F)cc3)c2-c2ccnc(N)n2)CC1 [SB-219952]	2%	0%	25%	0%	4%	0%	8%	1%	32%	5%
Cc1cccc(-c2nc(Nc3ccncc3)c3sccc3n2)n1 [GW869641]	20%	13%	23%	20%	40%	21%	32%	0%	99.3%	
CC(=O)Nc1ccc(-c2cc3ncnc(SCC(=O)O)c3s2)cc1	15%	7%	47%	22%	10%	1%	0%	18%	22%	0%
NC(=O)c1ccc(-c2cc3ncnc(SCC(=O)O)c3s2)cc1	0%	6%	56%	0%	0%	0%	0%	0%	0%	0%
COC(=O)c1cccc(NC(=O)NC2CCN(c3ccnc(NCc4ccc(F)cc4)n3)CC2)c1 [GSK1379860]	0%	0%	0%	0%	0%	32%	28%	26%	12%	2%
COc1cc2nccc(Nc3ccc(Oc4ccccc4)cc3)c2cc1OC.Cl [GI261656]	0%	0%	15%	0%	0%	1%	0%	0%	0%	0%
Cn1ccc2ncnc(Oc3ccc(NC(=O)Nc4ccnc(C(F)(F)F)c4)c(Cl)c3)c21	0%	0%	11%	0%	0%	0%	0%	7%	0%	4%
Cc1cccc2c(-c3ccncc3)c(-c3ccc(F)cc3)nn12.Cl [GW461487]	0%	0%	0%	3%	10%	0%	23%	0%	2%	36%
Cn1ccc2ncnc(Oc3ccc(NC(=O)Nc4cnn(C(C)(C)C)c4)c(Cl)c3)c21	1%	11%	31%	27%	0%	0%	10%	21%	0%	13%
c1ccc(Oc2ccc(Nc3ccnc4ccc(-c5ccccn5)cc34)cc2)cc1 [GW407034]	0%	0%	15%	0%	3%	0%	0%	27%	0%	5%
O=C(NOCC1CC1)c1cc(Br)c(F)c(F)c1Nc1ccc(I)cc1Cl	0%	4%	0%	0%	6%	0%	0%	13%	0%	11%
NC(=O)Nc1sc(-c2ccc(F)cc2)cc1C(N)=O [GW789449]	20%	1%	26%	20%	17%	0%	25%	35%	0%	0%
Cc1nnc(-c2ccc3occ(-c4ccc(S(C)=O)cc4)c3n2)o1 (centres unmarked)	0%	0%	0%	0%	0%	4%	0%	0%	22%	0%
Cn1ccc2ncnc(Oc3ccc(NC(=O)Nc4cncc(C(F)(F)F)c4)c(Cl)c3)c21	0%	0%	0%	2%	0%	20%	0%	23%	0%	0%
CC(C(=O)NC1CCN(c2ccnc(Nc3ccc(F)cc3)n2)C1)c1ccc(Cl)cc1 (centres unmarked) [GSK1379713]	0%	0%	0%	0%	3%	8%	11%	21%	0%	0%
CSc1nccc(-c2c(-c3ccc(F)cc3)ncn2CCCN2CCOCC2)n1.Cl [SB-217146]	28%	44%	5%	8%	38%	0%	14%	0%	0%	1%
